Bioassay records from PubChem BioAssay.
Most compounds without a hit are left out; they make up all but 1.8% or so of the library.
Myeloid diff 2 – induction of myeloid progenitor differentiation, primary screen, cell-based, flow cytometry, MLPCN library; ER-HoxA9 myeloid progenitors, lysozyme-GFP differentiation; calls only at 10 µM; hit rate 1% among 360,000; AID 624256, 2012;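 active = normalized GFP-positive differentiation at or above the plate's own cutoff, the solvent-only control mean plus 3 SD; inconclusive = no clear call, values can overlap the other calls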;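 note: cells exposed to compound for four days before flow analysis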
ABCB6 inh MLPCN – ABCB6 transporter inhibitors, primary screen, K562-ABCB6 cells, flow cytometry, MLPCN library. ATP-binding cassette sub-family B member 6 (Homo sapiens), Q9NP58. AID 602162, 2011. fluorescence ratio to DMSO, % at 10 µM. hit rate 0.19% among 360,000. K562-ABCB6 porphyrin accumulation, 1 h; stronger effect = lower value;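 active = fluorescence ratio to DMSO below 75%, the collection mean minus 3 SD; inconclusive = too few cells collected in the well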;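 note: signal is porphyrin accumulated inside mitochondria; 100% equals median channel fluorescence of DMSO control wells; lower ratio means ABCB6 inhibition with less porphyrin fluorescence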
Target sequence (Q9NP58 whole entry, looked up): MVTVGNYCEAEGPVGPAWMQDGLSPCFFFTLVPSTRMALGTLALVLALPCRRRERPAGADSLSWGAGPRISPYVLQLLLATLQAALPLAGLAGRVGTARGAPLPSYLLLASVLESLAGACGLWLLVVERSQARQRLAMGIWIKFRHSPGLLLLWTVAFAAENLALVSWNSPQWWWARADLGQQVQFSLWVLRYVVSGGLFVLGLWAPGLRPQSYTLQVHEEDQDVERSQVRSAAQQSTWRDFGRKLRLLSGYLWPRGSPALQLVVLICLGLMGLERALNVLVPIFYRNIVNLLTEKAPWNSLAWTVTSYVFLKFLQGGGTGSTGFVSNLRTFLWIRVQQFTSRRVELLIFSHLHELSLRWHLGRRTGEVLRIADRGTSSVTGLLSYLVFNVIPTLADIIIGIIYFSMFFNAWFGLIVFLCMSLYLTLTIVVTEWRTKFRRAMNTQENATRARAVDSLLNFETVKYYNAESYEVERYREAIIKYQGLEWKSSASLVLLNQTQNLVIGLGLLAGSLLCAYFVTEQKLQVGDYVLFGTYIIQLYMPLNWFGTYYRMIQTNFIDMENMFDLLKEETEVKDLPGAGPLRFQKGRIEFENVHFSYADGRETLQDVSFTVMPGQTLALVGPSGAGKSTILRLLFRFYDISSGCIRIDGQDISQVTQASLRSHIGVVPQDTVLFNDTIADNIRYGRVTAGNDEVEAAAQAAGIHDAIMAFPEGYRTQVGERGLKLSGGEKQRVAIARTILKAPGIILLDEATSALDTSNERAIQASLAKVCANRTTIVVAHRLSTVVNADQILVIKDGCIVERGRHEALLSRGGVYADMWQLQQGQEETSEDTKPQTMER
Exocytosis inh – LAMP-1 surface exposure blockers, TALL-104 cells – cell-based, flow cytometry, MLPCN library, primary screen. AID 651702, 2012. hit rate 0.66% among 360,000. TALL-104 LAMP-1 surface exposure; cells stimulated with thapsigargin and PMA. inhibition, % at 10 µM;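 active = inhibition above about 55%, limit read from the data; inconclusive = no clear call, values can overlap the other calls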
ABCB6 inh CP1 – ABCB6 transporter inhibitors, confirmation, K562-ABCB6 cells, flow cytometry, cherry pick 1 | shares compounds with ABCB6 inh MLPCN | K562-ABCB6 porphyrin accumulation, 1 h; stronger effect = lower value | ratio response (% of DMSO), % at 10 µM | 700 tested, under 10 active | AID 602430, 2012;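 active = repeat-averaged ratio response below 75% of DMSO, the collection mean minus 3 SD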;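 note: median porphyrin fluorescence at 575 nm with 488 nm excitation from mitochondria; lower ratio means less porphyrin signal so ABCB6 inhibition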
Numbers without * were called inactive; i = inactive; ? = inconclusive; . = not tested or not shown; + = active, no number.

SMILES	Myeloid diff 2	ABCB6 inh MLPCN	Exocytosis inh	others
CC(C)(C)S(=O)(=O)N1Cc2cc(=O)n(Cc3ccccc3)c(CCO)c2[C@H]1CCO	i	98.0	1.0
CC1(c2nc3ccccc3[nH]2)c2ccccc2C(=O)N1Cc1ccccn1 (centres undefined)	i	98.0	-4.9
O=C(CSc1nc(O)cc(=O)n1-c1ccc(Cl)c(Cl)c1)Nc1ccc(Cl)cc1Cl	.	104.0	1.0
CCOC(=O)c1c(NC(=O)c2nn(CC)cc2Br)sc2c1CCCCC2	i	105.0	2.9
CN(C(=O)Cn1c(=O)oc2ccccc21)C1CCCCC1	i	95.0	1.2
Fc1ccc(C(c2nnnn2C2CCCCC2)N2CCCC2)cc1 (centres undefined)	i	101.0	-1.4
Cc1ccccc1S(=O)(=O)NC(=O)C1(C)CCN1C(=O)C1(c2ccccc2)CC1 (centres undefined)	i	102.0	-3.1	ABCB6 inh CP1=101.0
O=c1cc(CO)oc(CN2CCN(c3ccccc3)CC2)c1O	i	73.0*	-1.0	ABCB6 inh CP1=101.0
COc1ccc(C)cc1NC(=O)COCC(=O)O	i	69.0*	2.2	ABCB6 inh CP1=101.0
CC1CN(S(=O)(=O)c2cccc(C(=O)Nc3ccc(S(=O)(=O)NC4=NCCCCC4)cc3)c2)CC(C)O1 (centres undefined)	i	97.0	-3.3
CN1CC(=O)N(CC(=O)Nc2ccc(OCc3ccccc3)cc2)C1=O	i	96.0	5.8
Cc1ccc(O)c(C(=O)c2cnc3c(c2)COc2ccccc2-3)c1	+	93.0	3.2
O=C(Nc1nc(-c2cccs2)cs1)c1ccc(S(=O)(=O)N2CCCCC2)cc1	i	97.0	1.9
O=c1[nH]cnc2c1sc(=S)n2-c1ccccc1	i	65.0*	2.7	ABCB6 inh CP1=100.0
CCOC(=O)c1ccccc1NC(=O)CSc1nnc(Cc2cccn2C)n1-c1ccc(F)cc1	i	65.0*	8.1	ABCB6 inh CP1=100.0
Cc1cccc(NC(=O)CS(=O)(=O)c2cn(C)c3ccccc23)c1	i	91.0	-9.5
CCOc1ccc(N2CC(C(=O)OCC(=O)c3ccc(OC)cc3)CC2=O)cc1 (centres undefined)	i	97.0	7.1
CCOC(=O)C(C)NC(=O)CCc1nnc2ccc(N3CCC(C)CC3)nn12 (centres undefined)	i	72.0*	-14.4	ABCB6 inh CP1=99.0
CCc1ccccc1NC(=O)CCCSc1nc2ccccc2s1	i	72.0*	-1.7	ABCB6 inh CP1=103.0
O=C(O)C(Cc1ccccc1)NS(=O)(=O)c1ccc2c(c1)OCCO2 (centres undefined)	i	68.0*	-1.0	ABCB6 inh CP1=96.0
CCOC(=O)c1ccccc1NC(=O)c1cc(S(=O)(=O)N2CCOCC2)ccc1F	i	99.0	0.5
COCC1CCCN(C(=O)c2ccc(OC3CCN(Cc4ccccn4)CC3)cc2)C1 (centres undefined)	i	12.0*	0.7	ABCB6 inh CP1=95.0
COc1cc(NC(=O)c2ccc(Br)cc2)ccc1NC(=O)c1cc2ccccc2o1	i	93.0	3.0
CC(=O)Nc1ccc(NC(=O)COc2cccc3ccccc23)cc1	i	100.0	-3.0
COc1ccc(NC(=O)CN2C(=O)C3CC=CCC3C2=O)cc1Cl (centres undefined)	i	105.0	-5.1
SMILES	Myeloid diff 2	ABCB6 inh MLPCN	Exocytosis inh	others
CC(=O)Nc1ccc(NC2=C/C(=N/S(=O)(=O)c3cccs3)c3ccccc3C2=O)cc1	?	126.0	48.9
O=C(c1cc(-c2ccncc2)nc2ccccc12)N1CCN(c2ccccn2)CC1	i	69.0*	1.1	ABCB6 inh CP1=100.0
Cc1cccc(CS(=O)(=O)c2ncc(Cl)c(C(=O)NCc3ccccc3)n2)c1	i	97.0	35.2
Cc1ccc(NC2=C(NC(=O)c3ccccc3)C(=O)c3ccccc3C2=O)cc1Cl	i	97.0	23.1
O=[N+]([O-])c1ccc(SNc2ccccc2)c([N+](=O)[O-])c1	i	84.0	-3.2
Cc1cc2ccccc2n2c(SCC(=O)Nc3ccc(S(=O)(=O)N4CCC(C)CC4)cc3)nnc12	i	68.0*	13.1	ABCB6 inh CP1=99.0
CC(C)(C)n1ncc2c(=O)n(CC(=O)NCc3ccc(F)cc3)cnc21	+	99.0	0.6
CC1(C(=O)NS(=O)(=O)c2ccc(Br)cc2)CCN1C(=O)C1(c2ccccc2)CC1 (centres undefined)	i	99.0	-3.4
O=[N+]([O-])c1ccc(CNCc2cc(Cl)ccc2O)cc1	i	98.0	5.2
CCCCn1ccnc1C(=O)c1cccc(S(=O)(=O)N2CC(C)CC(C)C2)c1 (centres undefined)	i	74.0*	-2.3	ABCB6 inh CP1=97.0
CCN(CC1CCCO1)C(=O)C1CCN(C2CCN(Cc3ccccc3C)CC2)CC1 (centres undefined)	?	101.0	8.5
Cc1ccsc1CNC(=O)C1(C)CCN1C(=O)C(C)C (centres undefined)	i	111.0	-2.1
O=C(Nc1ccccc1N1CCOCC1)c1cc2ccccc2o1	?	96.0	9.5
N#C/C(=C\c1ccc(N2CCOCC2)o1)c1nc2ccccc2[nH]1	+	105.0	-0.1
O=C(NCc1cccc(Cl)c1)c1ccc2ccccc2n1	i	70.0*	8.7	ABCB6 inh CP1=99.0
CCOc1ccc(S(=O)(=O)N2CCCCC2)cc1NC(=O)CN1C(=O)NC(C)(c2ccc(C)cc2)C1=O (centres undefined)	i	99.0	20.0
Cc1cc(C)c(NC(=O)CNC(=O)CN(C)Cc2ccc(Br)s2)c(C)c1	i	94.0	12.1
CCN(Cc1ccccc1)Cc1c(C)[nH]c2c(C)c(C)ccc2c1=O	i	55.0*	-2.2	ABCB6 inh CP1=99.0
CC1=CC(=C2C(=O)c3ccccc3C2=O)C=C(C)N1Cc1ccco1	i	66.0*	-3.7	ABCB6 inh CP1=103.0
CN(Cc1nc(-c2cnccn2)no1)CC1(c2ccccc2)CC1(C)C (centres undefined)	i	98.0	-1.1
COc1ccc(S(=O)(=O)Nc2cc(C(C)C)c(O)cc2C)cc1	i	97.0	-0.8
O=C(OC(C(=O)Nc1cccc(C(F)(F)F)c1)c1ccccc1)C1CCCCC1 (centres undefined)	i	105.0	-1.3
COc1cc(CCCN2C(=S)NC[C@@H]2CC2CCCCC2)cc(OC)c1OC	i	102.0	27.9
CC(C)(C)CN1CCC(Oc2cccc(C(=O)N3CCNC(=O)C3(C)C)c2)CC1	i	14.0*	1.0	ABCB6 inh CP1=102.0
CC(O)(c1ccc(F)c(F)c1)c1nc(-c2cccc3cccnc23)cs1 (centres undefined)	i	101.0	-2.7
SMILES	Myeloid diff 2	ABCB6 inh MLPCN	Exocytosis inh	others
CC(=O)Nc1cccc(NC(=O)c2sc3ncn(CC(=O)N4CCCCC4)c(=O)c3c2C)c1	i	101.0	-1.7	ABCB6 inh CP1=99.0
COc1cc(-c2cc3nc(NCCc4ccc(S(N)(=O)=O)cc4)ccn3n2)cc(OC)c1OC	i	60.0*	14.9	ABCB6 inh CP1=100.0
Cc1nc2c(C(=O)N3CCCC3)cnn2c(C)c1Cc1c(F)cccc1Cl	i	95.0	-0.2	ABCB6 inh CP1=97.0
COc1ccc(-n2c(SCC(=O)Nc3ccccc3)nnc2-c2ccc(NS(=O)(=O)c3ccc(C)cc3)cc2)cc1	i	98.0	3.5
O=C(Nc1cccc(Oc2ccccc2)c1)C1Cc2c(-c3ccccc3)ccnc2O1 (centres undefined)	i	93.0	-2.3	ABCB6 inh CP1=101.0
CCOc1ccc(C(=O)CCC(=O)Nc2cc(C)ccn2)cc1	i	74.0*	-0.6	ABCB6 inh CP1=104.0
COc1ccc(-c2cnc(C(O)c3ccc(C(C)(C)C)cc3)[nH]2)cc1 (centres undefined)	i	97.0	-5.4
CC(NC(=O)Nc1ccc(O)cc1)(C(F)(F)F)C(F)(F)F	i	108.0	-3.3
O=C1c2ccccc2C(=O)N1CC(O)COc1ccc(Cl)cc1 (centres undefined)	i	96.0	-4.6
Cc1ccccc1CSCCNS(C)(=O)=O	i	44.0*	2.2	ABCB6 inh CP1=105.0
